Measurements: PubChem BioAssay
Activity calls are given as the source filed them. Unless noted, how the calls were made is not given here.

How the values were obtained:
[1] = compound effects on lung adenocarcinoma cell viability – A549, calcein-AM fluorescence, 48 h, basal, profiling panel (AID 1162); settings: higher = more signal; further: test concentration not given here
[2] = compound effects on differentiated 3T3-L1 adipocyte viability – cell-based, 3T3-L1 adipocytes, calcein-AM fluorescence, 48 h, basal, profiling panel (AID 1163); settings: 3T3-L1 adipocytes viability, higher = more signal; further: test concentration not given here
[3] = compound effects on hepatocellular carcinoma cell viability – HepG2, calcein-AM fluorescence, 48 h, basal, profiling panel (AID 1164); settings: higher = more signal; further: test concentration not given here
[4] = compound effects on multiple myeloma cell viability – MM1S, calcein-AM fluorescence, 48 h, basal, profiling panel (AID 1165); settings: higher = more signal;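 further: viability of MM1S multiple myeloma cells under basal unstimulated conditions; test concentration not given here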
[5] = calcein-AM signal in unstimulated myeloma cells – cell-based, calcein-AM fluorescence, 48 h, PK04 Diversity Set, profiling panel (AID 1166); settings: RPMI8226 myeloma viability, higher = more signal;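 further: cells grown under basal conditions without added stimulus; test concentration not given here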
[6] = JC-1 mitochondrial signal, unstimulated HepG2 cells – cell-based, JC-1 fluorescence, 24 h, 100 nL compound, profiling panel (AID 1167); settings: HepG2 mitochondrial potential, higher = more signal; further: test concentration not given here
[7] = JC-1 mitochondrial signal, unstimulated adipocytes – cell-based, JC-1 fluorescence, 3T3-L1 adipocytes, 24 h, 100 nL compound, profiling panel (AID 1168); settings: JC-1 mitochondrial fluorescence, higher = more signal, called active from +8 up or from −8 down; further: test concentration not given here
[8] = JC-1 mitochondrial signal, unstimulated myeloma cells – cell-based, JC-1 fluorescence, RPMI8226, 24 h, 100 nL compound, profiling panel (AID 1169); settings: JC-1 mitochondrial potential fluorescence, higher = more signal; further: test concentration not given here
[9] = JC-1 mitochondrial signal, unstimulated MM1S myeloma – cell-based, JC-1 fluorescence, 24 h, 100 nL compound, profiling panel (AID 1170); settings: MM1S mitochondrial potential, higher = more signal; further: test concentration not given here
[10] = resazurin metabolic signal in A549 cells – cell-based, resazurin fluorescence, 24 h, PK04 Diversity Set, profiling panel (AID 1171); settings: A549 viability, higher = more signal, called active from +8 up or from −8 down; further: test concentration not given here
[11] = resazurin metabolic signal in HepG2 cells – cell-based, resazurin fluorescence, 24 h, PK04 Diversity Set, profiling panel (AID 1172); settings: HepG2 viability, higher = more signal; further: test concentration not given here
[12] = budding yeast growth changes without added modifier – OD600, strain BY4716, 24 h, basal condition, primary screen (AID 1173); settings: S. cerevisiae BY4716 growth, OD600, 24 h; higher = more signal, called active from +8 up or from −8 down
[13] = viability profiling in MM1S myeloma cells – cell-based, resazurin fluorescence, basal, 24 h, PK04 Diversity Set, profiling panel (AID 1174); settings: higher = more signal, called active from +8 up or from −8 down; further: test concentration not given here
[14] = target: Dihydroorotate dehydrogenase (quinone), mitochondrial (Plasmodium falciparum (isolate 3D7)) (UniProt Q08210); experiment: inhibition of P. falciparum DHODH – biochemical, C-terminal His tag, absorbance 600 nm, primary screen (AID 1175); settings: PfDHODH enzyme, DCIP absorbance 600 nm; higher = more signal, called active from +8 up or from −8 down;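 further: recombinant parasite enzyme with a five histidine tag at its C terminus; test concentration not given here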
Dihydroorotate dehydrogenase (quinone), mitochondrial (Plasmodium falciparum (isolate 3D7)), sequence (Q08210 whole entry, looked up): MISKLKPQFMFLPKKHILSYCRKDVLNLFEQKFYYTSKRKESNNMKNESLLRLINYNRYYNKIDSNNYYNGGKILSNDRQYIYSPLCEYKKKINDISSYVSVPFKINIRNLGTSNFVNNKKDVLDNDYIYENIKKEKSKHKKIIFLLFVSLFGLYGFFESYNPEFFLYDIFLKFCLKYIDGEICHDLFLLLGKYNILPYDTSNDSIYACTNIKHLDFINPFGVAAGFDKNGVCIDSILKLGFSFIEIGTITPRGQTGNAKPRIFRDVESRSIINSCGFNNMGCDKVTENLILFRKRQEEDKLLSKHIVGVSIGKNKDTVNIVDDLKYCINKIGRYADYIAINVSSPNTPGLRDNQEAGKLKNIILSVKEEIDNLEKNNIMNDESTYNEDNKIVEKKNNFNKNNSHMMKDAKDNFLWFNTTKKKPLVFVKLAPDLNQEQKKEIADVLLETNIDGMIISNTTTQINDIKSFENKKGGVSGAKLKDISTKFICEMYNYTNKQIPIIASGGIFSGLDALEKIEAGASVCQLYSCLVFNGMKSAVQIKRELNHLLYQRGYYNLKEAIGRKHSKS

[15] = inhibition of PAO1 biofilm formation – strain PAO1, LB-PBS medium, absorbance 600 nm, primary screen (AID 1176); further: test concentration not given here; settings: P. aeruginosa PAO1 growth/biofilm, A600, 12 h; higher = more signal
[16] = growth modulation of vineyard yeast isolate – strain RM11-1a, OD600, basal, 24 h, primary screen (AID 1177);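 further: cultures grown under basal conditions with no added stressor; test concentration not given here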; settings: S. cerevisiae RM11-1a growth, OD600, 24 h; higher = more signal, called active from +8 up or from −8 down
[17] = growth of efflux-deficient E. coli DRC39 – strain DRC39, OD650, 24 h, E. coli filamentation inducers, primary screen (AID 1178);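 further: growth measured as culture turbidity by optical density at 650 nm; test concentration not given here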; settings: E. coli DRC39 acrAB, higher = more signal, called active from +8 up or from −8 down
[18] = growth of efflux-deficient E. coli DRC39 – strain DRC39, OD650, 48 h, E. coli filamentation inducers, primary screen (AID 1179);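 further: screen aims at cell division blockers that make cells filament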; settings: E. coli DRC39 delta-acrAB growth, higher = more signal, called active from +8 up or from −8 down
[19] = viability profiling in RPMI8226 myeloma cells – cell-based, resazurin fluorescence, basal, 24 h, PK04 Diversity Set, profiling panel (AID 1180); settings: higher = more signal;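 further: RPMI8826 multiple myeloma cell line at 5000 cells per well; test concentration not given here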
[20] = target: E3 ubiquitin-protein ligase XIAP (Homo sapiens) (UniProt P98170); experiment: small molecules binding XIAP protein – biophysical, small-molecule microarray, fluorescence 635 nm, primary screen (AID 1181); settings: higher = more signal;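 further: score merges 667 nm emission and signal to noise over triplicate slides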
E3 ubiquitin-protein ligase XIAP (Homo sapiens), sequence (P98170 whole entry, looked up): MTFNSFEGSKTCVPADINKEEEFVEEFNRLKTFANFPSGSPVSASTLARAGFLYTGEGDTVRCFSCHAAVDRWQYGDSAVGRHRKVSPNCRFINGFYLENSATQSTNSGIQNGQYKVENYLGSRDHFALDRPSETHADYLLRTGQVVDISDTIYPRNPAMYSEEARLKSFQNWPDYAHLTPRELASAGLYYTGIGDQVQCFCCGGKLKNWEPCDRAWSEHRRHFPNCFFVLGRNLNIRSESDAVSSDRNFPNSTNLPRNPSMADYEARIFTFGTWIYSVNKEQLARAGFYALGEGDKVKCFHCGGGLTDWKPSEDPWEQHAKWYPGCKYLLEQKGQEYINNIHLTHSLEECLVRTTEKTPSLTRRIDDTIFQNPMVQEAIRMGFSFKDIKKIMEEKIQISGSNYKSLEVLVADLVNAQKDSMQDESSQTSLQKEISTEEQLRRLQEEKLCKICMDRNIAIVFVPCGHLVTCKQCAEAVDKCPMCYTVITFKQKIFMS

| SMILES | z-score [1] | z-score [2] | z-score [3] | z-score [4] | z-score [5] | z-score [6] | z-score [7] | z-score [8] | z-score [9] | z-score [10] | z-score [11] | z-score [12] | z-score [13] | composite z-score [14] | z-score [15] | z-score [16] | z-score [17] | z-score [18] | z-score [19] | composite z-score [20] |
| --- | --- | --- | --- | --- | --- | --- | --- | --- | --- | --- | --- | --- | --- | --- | --- | --- | --- | --- | --- | --- |
| COc1ccc([Si](C)(C)[C@H]2[C@H](CC(=O)N3CCC[C@H]3CO)O[C@@]3(C(=O)N(c4ccccc4)c4ccccc43)[C@@H]2C)cc1 | 1.35 | 0.42 | 0.628 | 1.63 | 0.912 | 2.53 | -0.667 (inactive) | 0.421 | -0.947 | 1.63 (inactive) | 1.75 | -2.26 (inactive) | 1.55 (inactive) | 0.0873 (inactive) | 0.826 (inactive) | -1.81 (inactive) | 1.21 (inactive) | 1.49 (inactive) | 0.843 | -0.167 |
| O=c1cccc(-c2ccc3ccccc3c2)o1 | -0.996 | -0.696 | -0.644 | -0.332 | -0.406 | -1.31 | 0.529 (inactive) | 0.463 | -0.288 | -0.223 (inactive) | -0.321 | -16.1 (active) | 0.2 (inactive) | -1.14 (inactive) | -0.281 (inactive) | -2.6 (inactive) | 0.632 (inactive) | 0.159 (inactive) | 0.37 | 0.0754 |
| [N-]=[N+]=NCc1ccccc1[C@@H]1OC(c2ccc(OCCCO)cc2)=N[C@]1(Cc1ccccc1)C(=O)O | 0.211 | 0.333 | 0.865 | 0.229 | -0.767 | -0.00992 | -1.01 (inactive) | -0.0434 | -0.969 | 0.45 (inactive) | 1.18 | -3.03 (inactive) | 0.615 (inactive) | -0.101 (inactive) | 0.466 (inactive) | 0.703 (inactive) | 0.305 (inactive) | -0.108 (inactive) | 0.469 | -0.0731 |
| O=C1O[C@@H](c2ccccc2)[C@@H](c2ccccc2)N2[C@@H](c3ccc(O)cc3)[C@]3(C(=O)Nc4ccc(C#CCCO)cc43)[C@@H](C(=O)N3CCCCCCC3)[C@H]12 | 0.498 | 0.93 | -0.284 | 0.59 | -1.24 | -1.06 | -0.585 (inactive) | -0.185 | 0.129 | 0.254 (inactive) | -0.348 | 0.176 (inactive) | -0.161 (inactive) | 1.29 (inactive) | 1.01 (inactive) | 0.524 (inactive) | 0.0109 (inactive) | -0.787 (inactive) | -0.53 | 0.567 |
| C=C(COC)C(=O)CC[C@@H](OC(=O)c1ccccc1-c1ccccc1C(=O)O)c1ccc(CO)o1 | -1.46 | -0.736 | -2.67 | -1.69 | -0.883 | -2.74 | 0.429 (inactive) | -0.323 | -0.857 | -1.03 (inactive) | -0.731 | -17.9 (active) | -0.0674 (inactive) | -6.3 (inactive) | 0.85 (inactive) | -21.6 (active) | 0.163 (inactive) | -0.171 (inactive) | 0.62 | 0.294 |
| Cc1ccc(S[C@]2(C(=O)NCC(F)(F)F)CC(=O)N(C3Cc4ccccc4C3)[C@@H]2c2ccc(CO)cc2I)cc1 | 0.833 | 0.236 | 0.506 | -2.1 | -3.02 | 0.194 | -0.131 (inactive) | 0.045 | -1.4 | 0.537 (inactive) | 0.788 | -3.18 (inactive) | -2.74 (inactive) | 0.427 (inactive) | 0.0898 (inactive) | -0.391 (inactive) | 0.715 (inactive) | 0.503 (inactive) | -1.32 | 0.0499 |
| C=CC[C@@]1(C(N)=O)N=C(c2ccc(OCCCO)cc2)O[C@@H]1c1ccccc1N=[N+]=[N-] | 1.38 | 1.01 | 0.314 | -0.35 | -0.0394 | -0.00877 | 0.875 (inactive) | -0.327 | 0.759 | 1.02 (inactive) | 0.895 | -1.08 (inactive) | 0.694 (inactive) | 0.832 (inactive) | 0.401 (inactive) | 0.178 (inactive) | 0.951 (inactive) | -0.0342 (inactive) | 0.502 | 0.0896 |
| Cc1ccc(S[C@]2(C(=O)NCCN3CCOCC3)CC(=O)N(C3CCCCC3)[C@@H]2c2ccc(CO)cc2)cc1 | 2.25 | 0.486 | 0.555 | 0.309 | -0.65 | -0.0786 | -0.281 (inactive) | 0.698 | 0.485 | 1.51 (inactive) | 0.375 | 0.436 (inactive) | 0.511 (inactive) | 0.113 (inactive) | 0.186 (inactive) | -0.463 (inactive) | 0.048 (inactive) | -0.483 (inactive) | 0.838 | 0.0024 |
| C=CCC(OC(C)=O)[C@@H]1[C@@H](N(Cc2cc3ccccc3o2)C(=O)c2cccc3ccccc23)c2cc(OCCCO)ccc2N1C(=O)Cc1ccc2ccccc2c1 (stereo not given in full) | 0.206 | 0.753 | 0.381 | 0.791 | -1.08 | 2.07 | -0.858 (inactive) | 0.313 | -0.963 | -1.05 (inactive) | -0.902 | 0.272 (inactive) | -0.411 (inactive) | 0.449 (inactive) | -0.735 (inactive) | 0.481 (inactive) | -0.741 (inactive) | -0.973 (inactive) | -0.276 | -0.0703 |
